Experimental data published in PubChem BioAssay (EPA / NIEHS).
Inconclusive results are not listed. Activity calls are given as the source filed them. The calls were made as follows: active = hit-call score of the fitted dose curve at least 0.9, where 1 is the maximum; inconclusive = response in the unintended direction; inactive = score below 0.9.

Key:
[1] = target: Cytochrome P450 2C19 (Homo sapiens) (UniProt P33261); assay: NVS_ADME_hCYP2C19: NovaScreen (NVS) CYP450-related Enzyme Activity (ADME) Assay for human CYP2C19 (AID 2283113);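 as to AC50: potency for inhibition seen as loss of fluorescent signal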
Summary of the method: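 Compounds first screened in duplicate at 10 uM, then confirmed in concentration series. Insect-cell-expressed human CYP2C19 turned over a fluorogenic substrate, and fluorescence was read after 1 h. Inhibition taken as signal loss relative to acetonitrile.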

[2] = target: human CYP2D6, CYP2D6 (gene 1565) (UniProt P10635); assay: NVS_ADME_hCYP2D6: NovaScreen (NVS) CYP450-related Enzyme Activity (ADME) Assay for human CYP2D6 (AID 2283107)
Sequence of human CYP2D6, CYP2D6 (gene 1565) (P10635 whole entry, looked up): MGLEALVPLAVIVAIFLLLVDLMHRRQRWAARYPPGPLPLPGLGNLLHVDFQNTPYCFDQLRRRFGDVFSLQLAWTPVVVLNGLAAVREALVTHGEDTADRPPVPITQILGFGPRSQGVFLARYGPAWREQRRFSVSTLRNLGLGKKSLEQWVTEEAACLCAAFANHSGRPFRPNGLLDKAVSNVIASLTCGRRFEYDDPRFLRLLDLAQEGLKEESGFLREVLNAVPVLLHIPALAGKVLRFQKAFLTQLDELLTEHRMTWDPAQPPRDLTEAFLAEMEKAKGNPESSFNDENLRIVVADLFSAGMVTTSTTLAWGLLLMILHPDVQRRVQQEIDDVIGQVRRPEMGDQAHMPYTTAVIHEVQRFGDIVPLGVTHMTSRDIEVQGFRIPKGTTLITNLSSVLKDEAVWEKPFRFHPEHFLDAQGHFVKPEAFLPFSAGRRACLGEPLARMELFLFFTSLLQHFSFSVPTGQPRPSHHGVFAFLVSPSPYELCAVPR
Summary of the method: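 Fluorescence readout of recombinant CYP2D6 (insect-cell derived) activity after 1 h incubation with test chemical. Acetonitrile served as baseline, loss-of-signal direction. Single-concentration duplicate screening at 10 uM preceded concentration-response retesting.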

[3] = target: Cytochrome P450 3A4 (Homo sapiens) (UniProt P08684); assay: NVS_ADME_hCYP3A4: NovaScreen (NVS) CYP450-related Enzyme Activity (ADME) Assay for human CYP3A4 (AID 2283110)
Sequence of Cytochrome P450 3A4 (Homo sapiens) (P08684 whole entry, looked up): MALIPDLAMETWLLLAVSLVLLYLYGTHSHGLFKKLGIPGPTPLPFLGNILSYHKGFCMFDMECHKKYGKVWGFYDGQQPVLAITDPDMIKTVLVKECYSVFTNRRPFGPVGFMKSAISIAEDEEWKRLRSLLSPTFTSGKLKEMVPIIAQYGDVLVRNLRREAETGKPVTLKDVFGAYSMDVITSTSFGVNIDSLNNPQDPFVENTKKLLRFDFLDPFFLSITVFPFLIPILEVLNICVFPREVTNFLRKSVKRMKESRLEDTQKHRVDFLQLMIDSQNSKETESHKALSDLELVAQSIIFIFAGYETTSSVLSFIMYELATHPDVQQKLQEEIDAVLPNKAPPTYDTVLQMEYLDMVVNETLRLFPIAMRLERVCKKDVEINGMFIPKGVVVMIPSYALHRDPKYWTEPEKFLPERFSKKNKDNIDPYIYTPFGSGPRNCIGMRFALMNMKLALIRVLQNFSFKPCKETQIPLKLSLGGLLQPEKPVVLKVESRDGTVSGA
Summary of the method: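 Recombinant CYP3A4 from insect cells, fluorescence enzyme read-out, 0.33 h after chemical addition. Acetonitrile = negative control/baseline. Primary HTS: 10 uM in duplicate; actives re-tested in concentration series.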

[4] = target: human CYP1A2, CYP1A2 (gene 1544) (UniProt P05177); assay: NVS_ADME_hCYP1A2: NovaScreen (NVS) CYP450-related Enzyme Activity (ADME) Assay for human CYP1A2 (AID 2283102);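 as to AC50: potency for inhibition since loss of fluorescence marks reduced CYP1A2 activity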
Sequence of human CYP1A2, CYP1A2 (gene 1544) (P05177 whole entry, looked up): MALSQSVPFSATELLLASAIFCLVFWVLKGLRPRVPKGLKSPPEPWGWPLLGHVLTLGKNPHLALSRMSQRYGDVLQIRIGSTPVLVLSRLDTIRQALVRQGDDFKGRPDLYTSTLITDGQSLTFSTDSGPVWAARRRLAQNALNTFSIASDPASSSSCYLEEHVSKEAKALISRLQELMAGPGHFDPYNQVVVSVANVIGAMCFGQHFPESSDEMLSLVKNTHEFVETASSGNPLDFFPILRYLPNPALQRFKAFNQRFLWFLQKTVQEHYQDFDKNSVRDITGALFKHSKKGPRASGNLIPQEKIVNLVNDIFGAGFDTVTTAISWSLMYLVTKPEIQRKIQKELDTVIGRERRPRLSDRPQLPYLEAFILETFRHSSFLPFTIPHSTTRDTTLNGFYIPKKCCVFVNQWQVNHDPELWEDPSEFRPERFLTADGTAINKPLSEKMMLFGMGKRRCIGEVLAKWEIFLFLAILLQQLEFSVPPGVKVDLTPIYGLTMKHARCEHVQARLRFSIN
Summary of the method: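 Enzyme activity of insect-cell-expressed human CYP1A2 measured by fluorescence 0.5 h after compound addition, relative to acetonitrile. Compounds first tested in duplicate at 10 uM, actives followed up in concentration series.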

[5] = target: human CYP2C9, CYP2C9 (gene 1559) (UniProt P11712); assay: NVS_ADME_hCYP2C9: NovaScreen (NVS) CYP450-related Enzyme Activity (ADME) Assay for human CYP2C9 (AID 2283108)
Sequence of human CYP2C9, CYP2C9 (gene 1559) (P11712 whole entry, looked up): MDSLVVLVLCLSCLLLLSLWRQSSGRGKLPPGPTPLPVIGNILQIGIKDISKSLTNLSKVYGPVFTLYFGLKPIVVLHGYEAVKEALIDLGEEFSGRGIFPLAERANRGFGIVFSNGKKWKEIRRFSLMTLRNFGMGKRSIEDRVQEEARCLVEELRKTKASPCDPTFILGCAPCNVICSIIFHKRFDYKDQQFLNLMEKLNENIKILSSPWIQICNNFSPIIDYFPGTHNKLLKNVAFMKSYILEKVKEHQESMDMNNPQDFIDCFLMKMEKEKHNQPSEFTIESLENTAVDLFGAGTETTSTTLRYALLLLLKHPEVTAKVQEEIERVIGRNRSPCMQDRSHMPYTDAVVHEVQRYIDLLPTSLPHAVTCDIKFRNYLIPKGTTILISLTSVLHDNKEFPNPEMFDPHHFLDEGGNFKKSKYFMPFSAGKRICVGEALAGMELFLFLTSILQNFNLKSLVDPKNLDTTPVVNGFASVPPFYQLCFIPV
Summary of the method: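 Recombinant human CYP2C9 expressed in SF9 cells, fluorogenic substrate, fluorescence read 0.75 h after dosing. Chemicals first run in duplicate at 10 uM, with actives followed in concentration series; loss of signal versus acetonitrile baseline.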

[6] = target: human Caspase 5 (CASP5), CASP5 (gene 838) (UniProt P51878); assay: NVS_ENZ_hCASP5: NovaScreen (NVS) Enzymatic Assay for human Caspase 5 (CASP5) (AID 2283137)
Sequence of human Caspase 5 (CASP5), CASP5 (gene 838) (P51878 whole entry, looked up): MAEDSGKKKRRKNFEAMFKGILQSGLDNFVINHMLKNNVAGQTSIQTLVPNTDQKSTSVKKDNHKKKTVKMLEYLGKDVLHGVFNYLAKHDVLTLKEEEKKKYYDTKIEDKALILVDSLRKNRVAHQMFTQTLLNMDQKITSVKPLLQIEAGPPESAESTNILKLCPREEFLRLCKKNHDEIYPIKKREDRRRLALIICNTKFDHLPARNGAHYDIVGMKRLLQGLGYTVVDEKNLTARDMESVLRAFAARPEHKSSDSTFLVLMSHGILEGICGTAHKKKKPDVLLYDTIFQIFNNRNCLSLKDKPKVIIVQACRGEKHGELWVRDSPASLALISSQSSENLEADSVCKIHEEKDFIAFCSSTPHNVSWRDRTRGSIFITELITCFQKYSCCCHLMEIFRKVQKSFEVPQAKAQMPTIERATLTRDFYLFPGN
Summary of the method: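 Caspase 5 enzyme activity, detected as fluorescence signal loss, is measured in a biochemical format using E. coli-expressed protein. Reading occurs 2 hours post-dosing. Screening runs at 25 uM, with confirmed actives titrated to 50 uM maximum.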

[7] = target: Caspase-3 (Homo sapiens) (UniProt P42574); assay: NVS_ENZ_hCASP3: NovaScreen (NVS) Enzymatic Assay for human Caspase 3 (CASP3) (AID 2283139)
Sequence of Caspase-3 (Homo sapiens) (P42574 whole entry, looked up): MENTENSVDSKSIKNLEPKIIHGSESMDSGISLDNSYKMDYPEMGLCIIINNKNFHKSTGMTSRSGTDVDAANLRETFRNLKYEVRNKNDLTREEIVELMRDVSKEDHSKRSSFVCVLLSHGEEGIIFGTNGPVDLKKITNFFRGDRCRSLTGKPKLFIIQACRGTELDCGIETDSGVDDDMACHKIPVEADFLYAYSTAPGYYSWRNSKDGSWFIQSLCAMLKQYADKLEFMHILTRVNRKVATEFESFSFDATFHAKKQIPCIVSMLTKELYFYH
Summary of the method: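 Single-concentration screening at 25 uM in duplicate, with concentration-response follow-up to a 50 uM maximum for chemicals passing the threshold. Caspase-3 (human, E. coli-expressed) activity was read as substrate fluorescence after 1 h, with loss of signal relative to DMSO.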

[8] = target: human Beta-secretase (BACE), BACE1 (gene 23621) (UniProt P56817); assay: NVS_ENZ_hBACE: NovaScreen (NVS) Enzymatic Assay for human Beta-secretase (BACE) (AID 2283140);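 also: hits are inhibitors that reduce fluorescent substrate signal versus DMSO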
Sequence of human Beta-secretase (BACE), BACE1 (gene 23621) (P56817 whole entry, looked up): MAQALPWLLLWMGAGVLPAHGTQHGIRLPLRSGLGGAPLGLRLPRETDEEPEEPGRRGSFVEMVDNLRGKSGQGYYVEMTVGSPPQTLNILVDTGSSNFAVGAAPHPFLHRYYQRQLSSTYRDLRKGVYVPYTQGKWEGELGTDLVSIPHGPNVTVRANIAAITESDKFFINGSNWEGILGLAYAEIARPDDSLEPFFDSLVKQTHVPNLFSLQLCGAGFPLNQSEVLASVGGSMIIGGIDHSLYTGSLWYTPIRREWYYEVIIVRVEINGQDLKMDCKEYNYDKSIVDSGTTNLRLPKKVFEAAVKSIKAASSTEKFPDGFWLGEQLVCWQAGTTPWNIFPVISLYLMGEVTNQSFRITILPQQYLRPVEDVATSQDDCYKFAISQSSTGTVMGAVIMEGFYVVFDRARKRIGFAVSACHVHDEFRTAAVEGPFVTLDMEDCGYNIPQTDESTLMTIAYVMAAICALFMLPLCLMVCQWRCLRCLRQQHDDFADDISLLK
Summary of the method: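 Enzyme activity of SF9-produced BACE1 is measured cell-free by fluorescence, 1 hour post dosing, normalised to DMSO. Screening used 25 uM in duplicate, with concentration-response follow-up for actives.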

[9] = target: human Acid Phosphatase 1 (ACP1), ACP1 (gene 52) (UniProt P24666); assay: NVS_ENZ_hACP1: NovaScreen (NVS) Enzymatic Assay for human Acid Phosphatase 1 (ACP1) (AID 2283136)
Sequence of human Acid Phosphatase 1 (ACP1), ACP1 (gene 52) (P24666 whole entry, looked up): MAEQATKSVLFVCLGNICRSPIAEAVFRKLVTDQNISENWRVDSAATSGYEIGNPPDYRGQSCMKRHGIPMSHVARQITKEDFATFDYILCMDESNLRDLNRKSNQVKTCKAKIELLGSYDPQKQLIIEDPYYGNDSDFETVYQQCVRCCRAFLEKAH
Summary of the method: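 Cell-free fluorescence read-out of phosphatase activity, substrate and product separated by mobility shift, taken 1.5 h after compound addition; protein produced in Sf9. Single 25 uM duplicate screen, followed by concentration series for actives, scored as signal loss relative to DMSO.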

[10] = target: human AKT serine/threonine Kinase 1 (AKT1), AKT1 (gene 207) (UniProt P31749); assay: NVS_ENZ_hAKT1: NovaScreen (NVS) Enzymatic Assay for human AKT serine/threonine Kinase 1 (AKT1) (AID 2283138)
Sequence of human AKT serine/threonine Kinase 1 (AKT1), AKT1 (gene 207) (P31749 whole entry, looked up): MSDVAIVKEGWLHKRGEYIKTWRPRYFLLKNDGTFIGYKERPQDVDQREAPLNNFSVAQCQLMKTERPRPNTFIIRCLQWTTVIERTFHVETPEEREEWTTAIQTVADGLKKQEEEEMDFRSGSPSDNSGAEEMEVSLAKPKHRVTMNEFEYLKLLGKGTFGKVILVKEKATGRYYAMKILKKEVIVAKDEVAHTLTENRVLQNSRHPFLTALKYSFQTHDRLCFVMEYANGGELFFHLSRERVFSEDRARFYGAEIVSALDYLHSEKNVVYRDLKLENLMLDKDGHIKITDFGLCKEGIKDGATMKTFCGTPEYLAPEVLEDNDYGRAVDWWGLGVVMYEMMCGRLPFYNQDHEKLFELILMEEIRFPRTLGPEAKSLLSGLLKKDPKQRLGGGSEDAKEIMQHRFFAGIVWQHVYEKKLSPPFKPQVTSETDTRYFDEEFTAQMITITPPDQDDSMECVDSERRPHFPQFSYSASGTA
Summary of the method: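 A biochemical assay with recombinant enzyme and specific substrate, read by fluorescence intensity with mobility-shift separation 1 hour after dosing. Actives from 25 uM duplicate screening were titrated up to 50 uM against DMSO baseline.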

## CCCCC(CC)COC(=O)CCCCC(=O)OCc1ccccc1 (centres undefined)
[1]
  AC50: 13.2 µM (active)

## NC(=O)N(O)[C@@H]1C=C[C@H](Oc2cccc(Oc3ccc(F)cc3)c2)C1
[2]
  AC50: 1.16 µM (active)
[3]
  AC50: 4.62 µM (active)
[1]
  AC50: 0.644 µM (active)

## O=C(O)c1ccccc1C(c1ccc(O)cc1)c1ccc(O)cc1
[1]
  AC50: 5.38 µM (active)

## COc1ccc([N+](=O)[O-])cc1N
[1]
  outcome: inactive

## Oc1cc2ccccc2c2ccccc12
[4]
  AC50: 0.0278 µM (active)
[2]
  AC50: 0.136 µM (active)
[5]
  AC50: 0.235 µM (active)
[3]
  AC50: 6.68 µM (active)
[1]
  AC50: 0.872 µM (active)
[6]
  AC50: 6.88 µM (active)
[7]
  AC50: 12.6 µM (active)

## CC(O)CO (centres undefined)
[7]
  outcome: inactive

## CC[C@H](c1ccc(O)cc1)[C@@H](CC)c1ccc(O)cc1
[5]
  AC50: 0.295 µM (active)
[1]
  AC50: 5.22 µM (active)

## NC(=O)N1C(=O)C(C(=O)c2cc(Cl)cs2)c2cc(F)c(Cl)cc21 (centres undefined)
[5]
  AC50: 15.7 µM (active)
[3]
  outcome: inactive
[1]
  outcome: inactive
[6]
  outcome: inactive
[8]
  AC50: 0.139 µM (active)

## COCC(C)OCC(C)O (centres undefined)
[9]
  outcome: inactive

## CCN(CC)CCNc1ccc(CNC=O)c2sc3ccc(OC)cc3c(=O)c12
[4]
  AC50: 7.1 µM (active)

## N#C[C@@H]1CC(F)(F)CN1C(=O)CNC1CC2CCC(C1)N2c1ncccn1 (some centres undefined)
[10]
  outcome: inactive

## COC(=O)CCCCC(=O)OC
[8]
  outcome: inactive

## CC(=O)NC1(c2cccc(F)c2)CCN(CC[C@@]2(c3ccc(Cl)c(Cl)c3)CN(c3ccccc3)C(=O)CO2)CC1
[2]
  AC50: 2.77 µM (active)
[5]
  AC50: 6.63 µM (active)
[3]
  AC50: 1.78 µM (active)
[1]
  AC50: 1.79 µM (active)

## O=C(OCCOCCOC(=O)c1ccccc1)c1ccccc1
[4]
  AC50: 1.71 µM (active)
[5]
  AC50: 15.3 µM (active)
[1]
  AC50: 7.94 µM (active)

## CCCCCCCCCCCCCC[N+](C)(C)C
[2]
  AC50: 3.64 µM (active)
[1]
  AC50: 2.73 µM (active)
[8]
  AC50: 4.96 µM (active)

## CC[C@H](C)[C@@H](C(=O)O)n1sc2ccccc2c1=O
[1]
  AC50: 13.4 µM (active)

## O=[N+]([O-])c1ccc(O)cc1
[2]
  outcome: inactive
[1]
  outcome: inactive

## c1ccc2cc3c(ccc4ccccc43)cc2c1
[6]
  outcome: inactive

## OCCC(F)(F)C(F)(F)C(F)(F)C(F)(F)C(F)(F)C(F)(F)F
[1]
  AC50: 6.15 µM (active)

## CCCCCCCCCCCCc1ccccc1S(=O)(=O)O
[5]
  AC50: 5.06 µM (active)
[10]
  AC50: 29.1 µM (active)
[8]
  AC50: 2.23 µM (active)

## CCCOc1sc(C(=O)N2CCC(c3cc(CN)ccc3F)CC2)c(C)c1Br
[4]
  AC50: 5.25 µM (active)
[5]
  AC50: 1.92 µM (active)
[3]
  AC50: 14.4 µM (active)
[1]
  AC50: 0.68 µM (active)
[8]
  AC50: 4.17 µM (active)

## CC1=C(/C=C/C(C)=C/C=C/C(C)=C/C(=O)O)C(C)(C)CCC1
[4]
  outcome: inactive
[2]
  outcome: inactive
[1]
  outcome: inactive

## CC#C[C@]1(O)CC[C@H]2[C@@H]3CCC4=CC(=O)CCC4=C3[C@@H](c3ccc(N(C)C)cc3)C[C@@]21C
[5]
  AC50: 4.12 µM (active)
[1]
  AC50: 3.91 µM (active)

## CC(C)(C)c1ccc(O)c(C(C)(C)C)c1
[8]
  outcome: inactive

## Cc1cc(CCN2CCN(c3nsc4ccccc34)CC2)cc2c1NC(=O)CC2(C)C
[2]
  outcome: inactive
[5]
  AC50: 10 µM (active)
[1]
  AC50: 4.35 µM (active)

## ClC1=C(Cl)C(Cl)(Cl)C(Cl)=C1Cl
[1]
  outcome: inactive

## O=C(O)Cc1cc(I)c(Oc2cc(I)c(O)c(I)c2)c(I)c1
[3]
  outcome: inactive
[1]
  outcome: inactive
[8]
  outcome: inactive

## Cc1cc(C)c(O)c(C)c1
[1]
  outcome: inactive

## Cc1oc(-c2ccccc2)nc1CCOc1ccc(C[C@H](Nc2ccccc2C(=O)c2ccccc2)C(=O)O)cc1
[3]
  outcome: inactive
[1]
  outcome: inactive
[6]
  AC50: 8.25 µM (active)
[8]
  AC50: 1.17 µM (active)

## c1ccc2c(c1)Cc1ccccc1-2
[8]
  outcome: inactive

## C#C[C@]1(O)CC[C@H]2[C@@H]3CCC4=CC(=O)CC[C@@H]4[C@H]3CC[C@@]21C
[1]
  AC50: 3.13 µM (active)

## CCCCCCCCOC(=O)CCCCCCCCC(=O)OCCCCCCCC
[10]
  outcome: inactive

## CCCCCCCCCCCCCCCS(=O)(=O)Oc1ccccc1
[1]
  AC50: 5 µM (active)

## CCC(=C(c1ccc(O)cc1)c1ccc(OCCN(C)C)cc1)c1ccccc1
[1]
  AC50: 3.91 µM (active)
[10]
  outcome: inactive
[8]
  AC50: 16.1 µM (active)

## Nc1cccc2c(N)cccc12
[4]
  AC50: 3.06 µM (active)
[2]
  AC50: 3.62 µM (active)
[5]
  AC50: 6.16 µM (active)
[1]
  AC50: 3.08 µM (active)
[10]
  AC50: 3.13 µM (active)
[8]
  AC50: 19.5 µM (active)
